Measured values taken from PubChem BioAssay AID1159580 (chemical genetic matrix, 2015).
Among all 5,500 compounds or so, about 2,000 (36%) were called active. Roughly 18% stayed inconclusive and do not appear here. Cut-off read from the data, not from the text of the source: active = normalized growth mostly below about 0.91 (no sharp cut-off); inconclusive = no clear call, values can overlap the other calls; inactive = mostly above about 0.92. Some of the results follow.

Assay: chemical genetic growth profiling, strain panel (AID 1159580);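 note: tested at 20 µM; growth read once vehicle control cultures reached saturation at 30 °C; 1 = growth at the plate median or of vehicle wells; lower values mean less growth of the strain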
Details: growth OD

Measured: normalized growth

CC(C)CCCC(C)C1CC[C@@]2(C)C3=C(CC[C@]12C)[C@@]1(C)CC[C@H](O)C(C)(C)C1CC3 (stereo partly specified)
inactive: S. cerevisiae deletion strains, locus YAL013W, strain DEP1, hits give low values 1.01 | S. cerevisiae deletion strains, locus YBR021W, strain FUR4, hits give low values 0.959 | S. cerevisiae deletion strains, locus YBR229C, strain ROT2, hits give low values 1 | S. cerevisiae deletion strains, locus YCL029C, strain bik1, hits give low values 0.976 | S. cerevisiae deletion strains, locus YDL035C, strain GPR1, hits give low values 1 | S. cerevisiae deletion strains, locus YDL074C, strain BRE1, hits give low values 1.06 | S. cerevisiae deletion strains, locus YDL101C, strain DUN1, hits give low values 1.01 | S. cerevisiae deletion strains, locus YDL134C, strain PPH21, hits give low values 0.997 | S. cerevisiae deletion strains, locus YDL185W, strain tfp1, hits give low values 0.985 | S. cerevisiae deletion strains, locus YDL192W, strain arf1, hits give low values 0.983 | S. cerevisiae deletion strains, locus YDR101C, strain arx1, hits give low values 0.996 | S. cerevisiae deletion strains, locus YDR150W, strain NUM1, hits give low values 1 | S. cerevisiae deletion strains, locus YDR162C, strain NBP2, hits give low values 1.02 | S. cerevisiae deletion strains, locus YDR318W, strain mcm21, hits give low values 0.974 | S. cerevisiae deletion strains, locus YDR388W, hits give low values 0.981 | S. cerevisiae deletion strains, locus YDR502C, strain sam2, hits give low values 0.99 | S. cerevisiae deletion strains, locus YEL061C, strain CIN8, hits give low values 1.01 | S. cerevisiae deletion strains, locus YER110C, hits give low values 0.975 | S. cerevisiae deletion strains, locus YER155C, strain BEM2, hits give low values 1 | S. cerevisiae deletion strains, locus YER167W, strain BCK2, hits give low values 0.99 | S. cerevisiae deletion strains, locus YGL078C, strain dbp3, hits give low values 0.993 | S. cerevisiae deletion strains, locus YGL086W, strain mad1, hits give low values 0.986 | S. cerevisiae deletion strains, locus YGL248W, strain PDE1, hits give low values 0.995 | S. cerevisiae deletion strains, locus YGR078C, strain PAC10, hits give low values 1.04 | S. cerevisiae deletion strains, locus YGR135W, strain pre9, hits give low values 0.995 | S. cerevisiae deletion strains, locus YGR229C, strain SMI1, hits give low values 1.03 | S. cerevisiae deletion strains, locus YGR252W, strain gcn5, hits give low values 0.95 | S. cerevisiae deletion strains, locus YHR030C, strain SLT2, hits give low values 0.998 | S. cerevisiae deletion strains, locus YHR079C, strain IRE1 (second series), hits give low values 0.982 | S. cerevisiae deletion strains, locus YHR094C, strain hxt1, hits give low values 0.985 | S. cerevisiae deletion strains, locus YHR129C, strain ARP1, hits give low values 1 | S. cerevisiae deletion strains, locus YHR200W, strain rpn10, hits give low values 0.981 | S. cerevisiae deletion strains, locus YIL066C, strain RNR3, hits give low values 1.01 | S. cerevisiae deletion strains, locus YIL073C, strain SPO22, hits give low values 0.918 | S. cerevisiae deletion strains, locus YIL125W, strain kgd1, hits give low values 0.992 | S. cerevisiae deletion strains, locus YIR030C, strain dcg1, hits give low values 0.987 | S. cerevisiae deletion strains, locus YJL095W, strain BCK1, hits give low values 1.06 | S. cerevisiae deletion strains, locus YJL134W, strain LCB3, hits give low values 0.994 | S. cerevisiae deletion strains, locus YJL168C, strain set2, hits give low values 0.985 | S. cerevisiae deletion strains, locus YJL187C, strain SWE1 (second series), hits give low values 1 | S. cerevisiae deletion strains, locus YJR043C, strain POL32, hits give low values 0.987 | S. cerevisiae deletion strains, locus YJR075W, strain HOC1, hits give low values 1.03 | S. cerevisiae deletion strains, locus YKL009W, strain mrt4, hits give low values 0.939 | S. cerevisiae deletion strains, locus YKL068W, hits give low values 1 | S. cerevisiae deletion strains, locus YKL085W, strain MDH1 (second series), hits give low values 0.988 | S. cerevisiae deletion strains, locus YKL085W, strain MDH1, hits give low values 0.988 | S. cerevisiae deletion strains, locus YKL190W, strain CNB1, hits give low values 1 | S. cerevisiae deletion strains, locus YKR001C, strain vps1, hits give low values 0.984 | S. cerevisiae deletion strains, locus YLR039C, strain RIC1, hits give low values 0.985 | S. cerevisiae deletion strains, locus YLR058C, strain SHM2, hits give low values 1 | S. cerevisiae deletion strains, locus YLR102C, strain apc9, hits give low values 0.993 | S. cerevisiae deletion strains, locus YLR262C, strain YPT6, hits give low values 0.976 | S. cerevisiae deletion strains, locus YLR268W, strain sec22, hits give low values 0.996 | S. cerevisiae deletion strains, locus YLR330W, strain CHS5, hits give low values 1 | S. cerevisiae deletion strains, locus YLR342W, strain FKS1 (second series), hits give low values 0.96 | S. cerevisiae deletion strains, locus YLR371W, strain rom2, hits give low values 0.98 | S. cerevisiae deletion strains, locus YLR418C, strain cdc73, hits give low values 1.04 | S. cerevisiae deletion strains, locus YML016C, strain PPZ1, hits give low values 0.997 | S. cerevisiae deletion strains, locus YML032C, strain rad52, hits give low values 0.966 | S. cerevisiae deletion strains, locus YML124C, strain tub3, hits give low values 0.982 | S. cerevisiae deletion strains, locus YMR078C, strain ctf18, hits give low values 0.972 | S. cerevisiae deletion strains, locus YMR223W, strain ubp8, hits give low values 0.965 | S. cerevisiae deletion strains, locus YMR263W, strain SAP30, hits give low values 1.03 | S. cerevisiae deletion strains, locus YMR307W, strain GAS1, hits give low values 0.957 | S. cerevisiae deletion strains, locus YNL067W, strain RPL9B, hits give low values 1.04 | S. cerevisiae deletion strains, locus YNL128W, strain TEP1, hits give low values 1.04 | S. cerevisiae deletion strains, locus YNL153C, strain GIM3, hits give low values 1.02 | S. cerevisiae deletion strains, locus YNL233W, strain BNI4, hits give low values 1.01 | S. cerevisiae deletion strains, locus YNL250W, strain rad50, hits give low values 1.02 | S. cerevisiae deletion strains, locus YNL271C, strain bni1, hits give low values 0.988 | S. cerevisiae deletion strains, locus YNL298W, strain CLA4, hits give low values 0.967 | S. cerevisiae deletion strains, locus YNL307C, strain MCK1, hits give low values 0.959 | S. cerevisiae deletion strains, locus YNL322C, strain KRE1, hits give low values 1.01 | S. cerevisiae deletion strains, locus YNR052C, strain pop2, hits give low values 0.98 | S. cerevisiae deletion strains, locus YOL006C, strain TOP1, hits give low values 1.03 | S. cerevisiae deletion strains, locus YOL012C, strain htz1 0.94 | S. cerevisiae deletion strains, locus YOL147C, strain pex11, hits give low values 0.989 | S. cerevisiae deletion strains, locus YOR061W, strain CKA2, hits give low values 1.01 | S. cerevisiae deletion strains, locus YOR069W, strain VPS5, hits give low values 0.995 | S. cerevisiae deletion strains, locus YOR136W, strain idh2, hits give low values 0.979 | S. cerevisiae deletion strains, locus YOR144C, strain elg1, hits give low values 0.994 | S. cerevisiae deletion strains, locus YOR184W, strain ser1, hits give low values 0.932 | S. cerevisiae deletion strains, locus YOR316C, strain cot1, hits give low values 0.985 | S. cerevisiae deletion strains, locus YPL055C, strain LGE1, hits give low values 1.05 | S. cerevisiae deletion strains, locus YPL241C, strain CIN2, hits give low values 1 | S. cerevisiae deletion strains, locus YPR119W, strain clb2, hits give low values 0.999 | S. cerevisiae deletion strains, locus YPR141C, strain kar3, hits give low values 0.993 | S. cerevisiae deletion strains, locus YPR163C, strain tif3, hits give low values 0.981 | S. cerevisiae deletion strains, locus YPR167C, strain met16, hits give low values 0.994 | S. cerevisiae deletion strains, strain wtn01, hits give low values 0.985 | S. cerevisiae strains, strain wild type, hits give low values 0.957
